The record followed here is PubChem BioAssay.

The nature of experiment [1]: EMT-state selective cytotoxicity in co-culture – imaging, PC-3E GFP, TEM4-18 mCherry, primary screen (AID 1345086;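 active means compounds killing one labelled cell type while sparing the other, by normalised counts and ratio limits, not self-fluorescent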;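 on all read-outs here: cells exposed to compound for 72 h before imaging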;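 on red/green cell ratio (normalised): normalised mesenchymal count divided by normalised epithelial count so high means epithelial killing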). The following applies: PC-3E GFP / TEM4-18 mCherry co-culture, imaging cell counts, at 1 µM; for red/green cell ratio (normalised): actives lie on both sides, counts scaled to control wells, 1 = unselective.
Experiment [2] can be described thus: viability loss with induced miR-34 in A549 – imaging, A549 dox-inducible miR-34, nuclei and caspase counts, primary screen (AID 1347080). The conditions noted are these: A549 miR-34 inducible, Hoechst nuclei count, 48 h.
Where [3] appears, read: measured here: epithelial PC-3E GFP cell survival.
The mark [4] stands for this setting: measured here: mesenchymal TEM4-18 mCherry cell survival.
The mark [5] stands for this setting: stronger effect = lower value, cell number ratio, induced over uninduced.
Where [6] appears, read: measured here: relative caspase fold change +Dox/-Dox.
Where [7] appears, read: measured here: total cells with miR-34 induction, stronger effect = lower value.
Where [8] appears, read: measured here: total cells without miR-34 induction.

Active and inactive are the calls of the source.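 How the source made its calls, unless noted: active means compounds whose cell count with miR-34 switched on is under 0.7 times the count with it off; inactive means the rest.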

For `C=C1CC2C3C=C(C)C4=CC(=O)CC[C@]4(C)C3CC[C@]2(C)[C@@]1(OC(C)=O)C(C)=O` (stereo not given in full), in experiment [1], the red/green cell ratio (normalised) was 1.26 (inactive). Besides, the normalised cell number in experiment [1] (setting [3]) was 0.99; in experiment [1] (setting [4]), 1.24. Moreover, the fold change in experiment [2] (setting [5]) was 0.949 (inactive); in experiment [2] (setting [6]) it was 1.45. For the same compound, the values for the cell count in experiment [2] (setting [7]) and in experiment [2] (setting [8]) were 4400 and 4640, respectively.
As for `CC(C)(CO)C(O)C(=O)NCCC(=O)NCCSSCCNC(=O)CCNC(=O)C(O)C(C)(C)CO` (stereo not given), the red/green cell ratio (normalised) in experiment [1] was 0.97 (inactive). The normalised cell number in experiment [1] (setting [3]) turned out to be 0.82; in experiment [1] (setting [4]), 0.8. Also, the fold change was 0.968 (inactive) in experiment [2] (setting [5]) and 0.786 in experiment [2] (setting [6]). Also, the cell count came to 8560 in experiment [2] (setting [7]) and 8840 in experiment [2] (setting [8]).
`CC(C)(O)c1ccccc1CC[C@@H](SC1(CC(=O)O)CC1)c1cccc(/C=C/c2ccc3ccc(Cl)cc3n2)c1`: the red/green cell ratio (normalised) in experiment [1] was 1.02 (inactive). Further, the normalised cell number was determined as 1.13 in experiment [1] (setting [3]) and 1.16 in experiment [1] (setting [4]). The fold change is 0.955 (inactive) in experiment [2] (setting [5]) and 0.641 in experiment [2] (setting [6]). For the same compound, the cell count in experiment [2] (setting [7]) was found to be 9020; in experiment [2] (setting [8]), 9450.
On to `CC(=O)[C@@]12O[C@](C)(c3ccccc3)O[C@@H]1CC1C3CCC4=CC(=O)CC[C@]4(C)C3CC[C@@]12C` (stereo not given in full), for which the red/green cell ratio (normalised) in experiment [1] was 1.21 (inactive). Also, the values for the normalised cell number in experiment [1] (setting [3]) and in experiment [1] (setting [4]) were 1.05 and 1.26, respectively. The results for the fold change in experiment [2] (setting [5]) and in experiment [2] (setting [6]) were 0.858 (inactive) and 1.15, respectively. In addition, the values for the cell count in experiment [2] (setting [7]) and in experiment [2] (setting [8]) were 5100 and 5940, respectively.
Regarding `NC(=O)C1CCCN1C(=O)C(Cc1cnc[nH]1)NC(=O)C1CCC(=O)N1` (stereo not given), the red/green cell ratio (normalised) in experiment [1] was 1.11 (inactive). Also, the normalised cell number in experiment [1] (setting [3]) turned out to be 0.94; in experiment [1] (setting [4]), 1.04. Moreover, the results for the fold change in experiment [2] (setting [5]) and in experiment [2] (setting [6]) were 0.936 (inactive) and 0.922, respectively. In addition, the cell count in experiment [2] (setting [7]) is 8800; in experiment [2] (setting [8]), 9400.
With `O=C(O)c1ccccc1-c1c2cc(I)c(=O)c(I)c-2oc2c(I)c(O)c(I)cc12`, in experiment [1], the red/green cell ratio (normalised) was 0.52 (inactive). In addition, the normalised cell number turned out to be 0.98 in experiment [1] (setting [3]) and 0.5 in experiment [1] (setting [4]). Moreover, the fold change is 0.927 (inactive) in experiment [2] (setting [5]) and 0.976 in experiment [2] (setting [6]). Further, the figures for the cell count in experiment [2] (setting [7]) and in experiment [2] (setting [8]) were 9160 and 9880, respectively.
With `CCC(=O)Oc1ccc2c(c1)CCC1C2CC[C@@]2(C)C1CC[C@@H]2OC(=O)CC` (stereo not given in full), the red/green cell ratio (normalised) in experiment [1] was 1.36 (inactive). Besides, the normalised cell number in experiment [1] (setting [3]) was determined as 0.8; in experiment [1] (setting [4]), 1.09. Also, the fold change was 0.968 (inactive) in experiment [2] (setting [5]) and 0.855 in experiment [2] (setting [6]). The values for the cell count in experiment [2] (setting [7]) and in experiment [2] (setting [8]) were 8160 and 8430, respectively.
On to `NC(=O)c1ncn(C2O[C@H](CO)[C@@H](O)[C@H]2O)c1N` (stereo not given in full), for which the red/green cell ratio (normalised) in experiment [1] is 0.89 (inactive). Moreover, the normalised cell number stood at 1.13 in experiment [1] (setting [3]) and 1 in experiment [1] (setting [4]). Moreover, the fold change in experiment [2] (setting [5]) is 0.937 (inactive); in experiment [2] (setting [6]), 0.793. For the same compound, the cell count in experiment [2] (setting [7]) turned out to be 9050; in experiment [2] (setting [8]), 9660.
With `C#C[C@]1(O)CCC2C3CCc4cc(OC5CCCC5)ccc4C3CC[C@@]21C` (stereo not given in full), the red/green cell ratio (normalised) in experiment [1] was 0.98 (inactive). For the same compound, the normalised cell number in experiment [1] (setting [3]) was found to be 1.02; in experiment [1] (setting [4]), 1. Besides, the fold change in experiment [2] (setting [5]) is 0.818 (inactive); in experiment [2] (setting [6]), 0.977. Moreover, the figures for the cell count in experiment [2] (setting [7]) and in experiment [2] (setting [8]) were 4740 and 5800, respectively.
In the case of `O=C1SCN(Cc2ccccc2)CN1Cc1ccccc1`, the red/green cell ratio (normalised) in experiment [1] is 0.9 (inactive). The normalised cell number in experiment [1] (setting [3]) amounted to 0.96; in experiment [1] (setting [4]) it was 0.86. For the same compound, the fold change in experiment [2] (setting [5]) was 0.983 (inactive); in experiment [2] (setting [6]) it was 0.637. Further, the cell count in experiment [2] (setting [7]) came to 8570; in experiment [2] (setting [8]), 8710.
